# Compounds without any hit were thinned out: in the full panel of roughly 83,000, 20% have a hit.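 Plates (96-well) were seeded with cells, treated with compound at one concentration, and incubated for 48 hours before percent growth was determined.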 Values without a mark were called inactive. Activity calls are given as the source filed them.
# System: BT-549 breast
# Assay: NCI-60 one-dose screen, 48 h (100 = growth as untreated, 0 = no growth, -100 = all killed)
# Details: 10 µM unless noted
# Protocol: Growth inhibition of the BT-549 human tumor cell line is measured as a screen for anti-cancer activity. Cells are grown in 96 well plates and exposed to the test compound for 48 hours. Compounds are tested at a single concentration, which is 10^-5 M for most compounds. The reported endpoint is percent growth (GI% or GIPRCNT), where numbers from 0 - 100% represent growth inhibition, and numbers from -100% - 0 represent cell death. For example, a value of 40 represents 60% growth inhibition. A value of 0 means no net growth occurred over the course of the experiment. A value of -40 indicates 40% of cells at the beginning of the experiment died by the end of the experiment. A value of -100 means all cells are dead at the end of the experiment.
# NCI-60 Human Tumor Cell Lines Screen was performed using the standard one-dose NCI protocol, which is described in more detail at https://dtp.cancer.gov/discovery_development/nci-60/default.htm.
# Compounds with GIPRCNT values below 10 were considered active. Activity score was based on GIPRCNT using the following formula: […]
# Score is 0 for GIPRCNT values of 100 or above, 50 for GIPRCNT values of 0, and 100 for GIPRCNT values of -100.
row,SMILES,growth
1,Cc1ccccc1CNC(=O)C1CN(c2ccc(Cl)cc2)N(c2ccc(Cl)cc2)C1=O (stereo not given),90.6%
2,CCOC(=O)c1c2c(c(C)n1Cc1ccc(OC)cc1)-c1oncc1CC2,104%
3,COc1cc2nc(-c3cnc(N(C)C)nc3)nc(NC3CCN(Cc4ccccc4)CC3)c2cc1OC,-1.66% (active)
4,O=C(NCc1ccccc1)C1CN(c2ccc(Cl)cc2)N(c2ccc(Cl)cc2)C1=O (stereo not given),83.4%
5,COc1ccc2[nH]c(O)c(N=NC(=O)c3oc4ccccc4c3C)c2c1,70.1%
6,CSc1nc2c(c(=O)[nH]1)N=C1c3ccccc3C(=O)C1C(c1ccc(F)cc1)N2 (stereo not given),97.2%
7,COc1ccc2sc3c(NCCCN)nc4ccccc4c3c(=O)c2c1,82.1%
8,COc1ccc(-c2nsc3c2NC(=O)CC3c2ccsc2)cc1 (stereo not given),12.1%
9,Cc1cc(Br)c(N)c(Br)c1,94.9%
10,O=S(=O)(Nc1ncccn1)c1ccc(NC2Nc3nc4ccccc4nc3S2)cc1 (stereo not given),95.9%
11,COc1cc2nc(NC3CCC3)nc(NC3CCN(C(C)C)CC3)c2cc1OC,72.5%
12,COc1ccc2sc(N(Cc3cccnc3)C(=O)c3ccc(C#N)cc3)nc2c1,92.1%
13,Cc1cccc2c(=O)c3c(sc12)c(NCCN)nc1ccccc13,72.1%
14,Cn1c(/C=C(\C#N)c2ccccc2)nc2c(N3CCOCC3)nc(Cl)nc21,-77.2% (active)
15,O=C1/C(=C/c2ccc(O)cc2)COc2ccc(O)c(O)c21,57.5%
16,Cn1nc(C(C)(C)C)cc1NC(=O)Cc1ccc(/C=C2\C(=O)Nc3ccccc32)cc1,35.4%
17,Fc1cccc(COc2ccc(Nc3ncnc4onc(-c5ccccc5)c34)cc2)c1,12.8%
18,C1=CC2(C=C1)OC21CCC2(C=CC3(C2)OC3C2CCCCC2)CC1 (stereo not given),107%
19,CCOc1ccc(-c2nonc2NC(=O)c2cccc(C)c2)cc1OCC,66.8%
20,O=C(N/N=C/c1ccccc1Cl)C(=O)Nc1cccc(C(F)(F)F)c1,112%

row,SMILES,growth
1,NCCCNc1nc2ccccc2c2c(=O)c3cc(F)ccc3sc12,81.1%
2,COc1ccc(N(C)c2nc(N)nc3sc4c(c23)CCCC4)cc1,24%
3,Cc1ccc(F)cc1NC(=O)c1cc(Cl)ccc1Nc1ccccc1,86.2%
4,Cc1nc(Nc2ccccn2)sc1C(=O)/C=C/c1ccc(Cl)cc1,19%
5,COc1cc(C(=O)NN=C2c3ccccc3-c3ccccc32)cc(OC)c1OC,43.3%
6,Nc1nc(-c2cnccn2)nn1-c1nc2ccccc2s1,104%
7,COc1ccc(-c2cn[nH]c2-c2ccc(OC)c(O)c2)cc1,74.1%
8,O=Cc1c(OCc2cnnn2CC(=O)Nc2ccc(Br)cc2)ccc2ccccc12,80.8%
9,O=S1(=O)N(Cc2ccccc2)[C@@H](Cc2ccccc2)[C@H](O)[C@H](O)[C@H](Cc2ccccc2)N1Cc1ccccc1,15.7%
10,Nc1ccn(C2O[C@H](CO)[C@@H](O)[C@H]2O)c(=O)n1 (stereo not given in full),111%
11,O=C1C(Cl)=C(NCc2ccco2)C(=O)c2ccccc21,103%
12,COc1cc(/C=C2\Oc3cc(OCCCN4CCCC4)ccc3C2=O)cc(OC)c1,78.3%
13,COc1ccc(C2=C(c3cccc(OC)c3)C(=O)c3ccc(C)nc3C2=O)cc1,57.5%
14,COc1ccc(C2c3ccc4ccccc4c3Oc3ncn(CCCn4ccnc4)c(=N)c32)cc1OC (stereo not given),69.9%
15,CCOc1cc2c(cc1OCC)C(c1cc(C)c(O)c(C)c1)NCC2 (stereo not given),107%
16,CCCCC(O)(c1ccc(Cl)cc1)C(CN1CCOCC1)c1ccc(Cl)cc1 (stereo not given),59.5%
17,COc1ccc(Br)c(/C=C2\SC(=Nc3ccc(O)cc3)NC2=O)c1,83.5%
18,COc1ccc(Cn2c(Br)c3c(c2Br)-c2nc(NC(=O)c4ccc(OC)cc4)sc2CC3)cc1,84.2%
19,Cc1ccc2[nH]c(=O)cc(-n3nncc3Cn3c4ccccc4c4ccccc43)c2c1,96.6%
20,CCOc1ccccc1CN1CCc2nc3cc(C(C)(C)C)[nH]n3c(=O)c2C1,106%

# From PubChem BioAssay (NCI)
